Results as given in PubChem BioAssay AID738 (SRMLSC, 2007).
About 4,900 (5%) of roughly 98,000 compounds were called active. This excerpt belongs to a sample that is enriched for actives. Unmarked numbers belong to inactive results. No stated cut-off is given here; in the data, active means inhibition above about 30%; inactive means the rest.

experiment: growth inhibition of yeast control strain, primary screen, counter-screen for post-Golgi transport modulator project (AID 738); details: efflux-deficient yeast background strain, growth absorbance A615, 16 h; at 10 µM; active compounds read high

Compound	inhibition
Cc1nc(-c2ccccc2)sc1-c1nc(-c2ccccc2)ncc1S(=O)(=O)c1ccccc1	12%
Cc1ccc(Cc2c(C)nc3nc(SCC(=O)NCCN4CCOCC4)nn3c2C)cc1	20%
Cn1c2ccccc2n2c(=O)c(=O)n(CC(=O)c3ccc(F)cc3)nc12	3.79%
Cc1ccccc1C(=O)N1CCC(C(=O)Nc2ccc(S(=O)(=O)N(C)C(C)C)cc2)CC1	-2.28%
Cc1ccc(N(NC(=O)C(C)(C)O)C(=O)c2ccccc2)cc1C	0.77%
O=C(O)COc1ccc(-c2nccc(-c3cccs3)n2)cc1	0.28%
Cc1ccc(C(=O)NNC(=O)OC(C)(C)C)c(Cl)c1	-3.45%
Cc1cccc(C)c1-n1c(C)cc(/C=C2\C(=O)NN(c3ccccc3)C2=O)c1C	20.6%
CCOC(=O)C1CN(S(=O)(=O)c2ccc(F)cc2)C1	-2.08%
O=C(Cn1cc2c(n1)CCCCC2)NCCN1CCOCC1	-2.81%
Cc1nc2ccccc2c(=O)n1CCCn1ccnc1	1.67%
c1ccc2c(C[n+]3csc4ccccc43)cccc2c1	9.79%
COc1ccc(NC(C)=O)cc1NC(=O)CN1CCN(c2ccccn2)CC1	18.6%
O=c1cc(Cn2nnc(-c3ccc(Cl)cc3)n2)nc2sccn12	11.5%
COc1ccccc1C(=O)NN1C(=O)C2C3C=CC(O3)C2C1=O (configuration not stated)	3.54%
Cc1noc(C)c1C(=O)N(CC(=O)NC1CCCC1)Cc1ccccc1F	2.95%
COc1cc(OC)c(-n2c(C)cc(C=O)c2C)cc1Cl	20.4%
Cc1ccc(CNC(=O)COc2ccc(S(=O)(=O)NC(C)C)cc2)cc1	36.6% (active)
Cc1cccc(NC(=O)c2ccc3ccccc3n2)n1	12.6%
c1ccc(CSc2ncnc3c2sc2nc(N4CCOCC4)c4c(c23)CCCC4)cc1	10.3%
COc1ccc(NC(=O)C(NC(C)=O)C(=O)NCc2ccccc2Cl)cc1 (configuration not stated)	14%

Compound	inhibition
O=C(CCOc1ccccc1)NCc1ccccc1	39.4% (active)
COc1ccccc1N1CCN(C(=O)c2cc3c(-c4ccc(Cl)cc4)nn(C)c3s2)CC1	16.3%
N#C/C(=C(/O)COc1cccc2ccccc12)c1nc2ccccc2[nH]1	-2.22%
O=C(O)c1ccccc1NC(=S)NC(NC(=O)c1ccccc1[N+](=O)[O-])C(Cl)(Cl)Cl (configuration not stated)	21.6%
CSc1ccc(C#N)cc1NC(=O)c1cccc(Cl)c1	15.8%
O=C(Nc1ncccn1)c1cccs1	5.69%
Cc1cc(C(=O)OCC(=O)Nc2ccc(F)c(F)c2)c(C)o1	8.41%
CCOc1ccc2nc(NCCNS(=O)(=O)c3ccccc3)c(C#N)cc2c1	-2.23%
COC(=O)CNC(=O)c1ccccc1F	4.83%
Cc1cc(C(F)F)n2nc(C(=O)Nc3ccc(S(=O)(=O)NC45CC6CC(CC(C6)C4)C5)cc3)nc2n1	2.49%
CS(=O)(=O)c1sc2nc(-c3ccccc3)cc(-c3ccccc3)c2c1N	10.9%
COc1ccc(NC(=O)Nc2ccc3nc(C)c(C)nc3c2)cc1	8.79%
Cc1ccc(-c2nnc(-n3nnc4ccccc43)c3ccccc23)cc1	12%
CCC(=O)c1ccc(OCC(O)CN2CC(C)OC(C)C2)cc1 (configuration not stated)	30.9% (active)
COC(=O)C1=C(C)Nc2ncnn2C1c1cccnc1 (configuration not stated)	15%
COc1ccc(-c2nnc(SCC(=O)NC3CCCCC3)o2)cc1OC	-2.95%
O=C(NCCCN1CCCCCC1)C1CC(=O)N(C2CCCC2)C1 (configuration not stated)	39.6% (active)
COc1ccc(CCNC(=O)c2ccco2)cc1	14.4%
COc1cc(/C=N\NC(=O)C2C(=O)NCC2c2ccccc2)cc(OC)c1O (configuration not stated)	-0.14%
O=C1c2cccc3cccc(c23)N1CN1CCN(c2ccccn2)CC1	32.2% (active)
O=C(NCc1ccco1)c1cc2sccc2n1Cc1ccc(F)cc1	27.8%

Compound	inhibition
Cn1c(CO)cnc1SCc1ccccc1	9.24%
Cc1ccc(C(=O)Nc2ccccc2C(=O)NC2CCCCC2)cc1S(=O)(=O)N1CCOCC1	36.2% (active)
COc1ccc(-c2nc(CCNC(=O)c3ccc(Br)o3)cs2)cc1	36.5% (active)
NS(=O)(=O)c1cccnc1Nc1cccc(Cl)c1	7.66%
CCC(=O)c1ccc(OCC(O)CN2C(=O)NC(C)(C)C2=O)cc1 (configuration not stated)	7.58%
CCOC(=O)c1cnc(SC)nc1Sc1ccc(Cl)cc1Cl	3.77%
O=S(=O)(c1ccccc1)N(CC(O)CN1CCCCC1)c1ccccc1 (configuration not stated)	-1.97%
COc1ccccc1-c1n[nH]c2c1[C@H](C)CC[C@H]2C(C)C	38% (active)
COc1cc(Cl)c(C)cc1NC(=O)CSc1nnc(-c2ccco2)n1CC(C)C	34% (active)
COc1ccc(C(=O)Oc2cc(/C=N/NS(=O)(=O)c3ccc(C)cc3)ccc2OC)cc1	4.53%
COC(=O)c1ccc(C(=O)OC)c(NC(=S)N2CCCCC2)c1	5.49%
CCOc1ccccc1C1C(C(=O)OC)=CN(C)C=C1C(=O)OC	11.7%
CSc1ccc(C#N)cc1NC(=O)c1ccc(Cl)cc1	-4.75%
O=C(c1cccs1)N1CCCC(c2nc(-c3ccc(F)cc3)no2)C1 (configuration not stated)	43.9% (active)
Cc1cc(C)c2c3c(sc2n1)C(c1ccccc1)C(C#N)=C(N)O3 (configuration not stated)	72.8% (active)
O=C1CN(c2nc(-c3ccccc3)c3cc(Br)ccc3n2)c2ccccc2N1	6.52%
N#CC1=C(N)Oc2c(sc3ccccc23)C1c1ccco1 (configuration not stated)	13.9%
Cc1cccc(N2CCN(C(=O)c3cnn4c(C(F)F)cc(-c5ccccc5)nc34)CC2)c1C	61.4% (active)
CCOc1c2ccc(C(=O)NCc3ccc4c(c3)OCO4)cc2nn1C	24.1%
CCN(CC)C(=O)CSc1nnc(-c2cccc(OC)c2)o1	2.38%
